The values that follow come from PubChem BioAssay AID504333 (National Center for Advancing Translational Sciences (NCATS), 2011).

Each structure is given as a SMILES string. Screen size: about 360,000 compounds; about 16,000 (4.4%) were called active. Where a call stands in place of a potency, no number is given. Inconclusive results (about 9%) are left out. The call rests on the fitted dose curve; in most records, active means well fitted inhibition curve with a large enough effect; inconclusive means small, poorly fitted or top-dose-only effect; inactive means no such curve, though single readings can be large or run the other way. Many of the other results were omitted from the sample, so actives are more common in it than they were.
Potency means the concentration at half of the fitted maximal effect.

Chain of Bromodomain adjacent to zinc finger domain protein 2B (Homo sapiens) (Q9UIF8 whole entry, looked up, the tested form may be a part): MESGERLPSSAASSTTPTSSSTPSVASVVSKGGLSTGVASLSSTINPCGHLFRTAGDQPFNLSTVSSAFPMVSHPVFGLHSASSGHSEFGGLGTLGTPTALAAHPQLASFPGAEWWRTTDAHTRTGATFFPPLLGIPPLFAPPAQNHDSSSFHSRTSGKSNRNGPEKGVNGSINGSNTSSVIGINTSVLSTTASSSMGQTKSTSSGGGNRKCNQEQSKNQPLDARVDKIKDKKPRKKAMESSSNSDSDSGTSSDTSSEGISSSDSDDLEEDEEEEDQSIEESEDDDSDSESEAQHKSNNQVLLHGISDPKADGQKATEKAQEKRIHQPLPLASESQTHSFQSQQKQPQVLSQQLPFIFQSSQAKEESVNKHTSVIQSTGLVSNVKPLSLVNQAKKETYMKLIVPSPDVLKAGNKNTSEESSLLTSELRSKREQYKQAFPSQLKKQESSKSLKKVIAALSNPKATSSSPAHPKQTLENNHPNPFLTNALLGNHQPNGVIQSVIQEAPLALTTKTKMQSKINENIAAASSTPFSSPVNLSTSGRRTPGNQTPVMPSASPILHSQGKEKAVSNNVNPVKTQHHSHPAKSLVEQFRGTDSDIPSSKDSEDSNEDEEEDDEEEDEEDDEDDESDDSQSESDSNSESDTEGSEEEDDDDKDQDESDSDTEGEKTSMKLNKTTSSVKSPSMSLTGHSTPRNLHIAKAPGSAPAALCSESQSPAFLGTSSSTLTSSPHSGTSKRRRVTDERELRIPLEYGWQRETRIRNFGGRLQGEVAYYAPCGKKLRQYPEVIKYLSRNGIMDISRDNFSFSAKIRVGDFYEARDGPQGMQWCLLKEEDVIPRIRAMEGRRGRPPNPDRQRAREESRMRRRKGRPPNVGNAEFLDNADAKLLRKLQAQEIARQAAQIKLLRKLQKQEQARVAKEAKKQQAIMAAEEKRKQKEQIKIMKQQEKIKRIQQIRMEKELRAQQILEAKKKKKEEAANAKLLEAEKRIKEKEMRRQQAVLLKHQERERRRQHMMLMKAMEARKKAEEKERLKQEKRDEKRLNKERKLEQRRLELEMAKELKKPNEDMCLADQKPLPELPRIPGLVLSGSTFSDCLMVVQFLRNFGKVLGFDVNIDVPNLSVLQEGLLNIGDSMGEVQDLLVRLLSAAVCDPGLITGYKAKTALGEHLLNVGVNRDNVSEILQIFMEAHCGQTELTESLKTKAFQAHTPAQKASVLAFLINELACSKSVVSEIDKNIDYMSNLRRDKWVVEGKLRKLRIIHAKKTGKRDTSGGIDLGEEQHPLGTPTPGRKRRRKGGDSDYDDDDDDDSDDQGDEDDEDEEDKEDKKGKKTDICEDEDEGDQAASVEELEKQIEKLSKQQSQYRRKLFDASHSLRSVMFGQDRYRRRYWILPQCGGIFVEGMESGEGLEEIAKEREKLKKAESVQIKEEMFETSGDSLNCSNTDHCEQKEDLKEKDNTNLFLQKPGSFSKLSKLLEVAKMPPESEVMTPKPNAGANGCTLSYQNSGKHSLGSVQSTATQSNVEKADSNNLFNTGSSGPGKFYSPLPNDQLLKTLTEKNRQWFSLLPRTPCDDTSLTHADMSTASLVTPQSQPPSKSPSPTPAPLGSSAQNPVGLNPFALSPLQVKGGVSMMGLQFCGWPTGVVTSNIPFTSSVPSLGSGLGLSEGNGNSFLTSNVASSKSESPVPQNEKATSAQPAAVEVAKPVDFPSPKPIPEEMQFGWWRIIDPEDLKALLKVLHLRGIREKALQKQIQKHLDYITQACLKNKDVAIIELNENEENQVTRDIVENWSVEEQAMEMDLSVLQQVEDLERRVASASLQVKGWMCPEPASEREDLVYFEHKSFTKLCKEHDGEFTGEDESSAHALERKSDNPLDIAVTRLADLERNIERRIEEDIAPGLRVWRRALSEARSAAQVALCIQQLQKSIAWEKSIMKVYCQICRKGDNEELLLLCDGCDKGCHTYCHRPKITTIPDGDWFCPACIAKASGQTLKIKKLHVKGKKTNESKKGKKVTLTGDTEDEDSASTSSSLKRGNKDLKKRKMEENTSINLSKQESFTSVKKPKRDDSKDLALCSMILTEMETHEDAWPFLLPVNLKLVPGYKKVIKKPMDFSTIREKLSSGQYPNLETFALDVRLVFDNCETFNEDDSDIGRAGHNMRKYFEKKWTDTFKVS

For this assay, the target named is Bromodomain adjacent to zinc finger domain protein 2B (Homo sapiens) (UniProt Q9UIF8). The assay can be described thus: qHTS Assay for Inhibitors of BAZ2B. Further: nearly all actives have a fitted effect of over 60% in size. The settings on record: AlphaScreen BAZ2B-H3K14Ac peptide displacement; series mostly up to 114 µM. The essentials:
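Compounds, titrated to a top concentration of 110 uM, were incubated 30 min at room temperature with preformed BAZ2B/acetyl-K14 H3 peptide complex (50 nM each). Proximity signal was measured by AlphaScreen after 20 min with beads.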
On the technique in general: Quantitative high-throughput screening tests each substance at several concentrations.
`N[C@@H](Cc1ccccc1)C(=O)N1CCOCC1`: the Potency entry was “inactive”.
To `COc1ccc(OC)c(NC(=O)CCN2CCC(C)CC2)c1` belongs “inactive”; to `CCOC(=O)c1ccc(NC(=O)c2c(NCc3cccs3)sc3c2CCCC3)cc1`, 28.2 µM (active); to `Cc1ccc(CCNC(=O)C2CCN(c3nnc(-n4cccc4CNc4ccc(C)cc4)s3)CC2)cc1`, “inactive”.
The entry for `N/C(=N\OC(=O)c1ccc([N+](=O)[O-])cc1)c1ccccn1` is “inactive”; for `O=C(Nc1ccccc1)O/N=C1\CCCCC1c1ccc([N+](=O)[O-])cc1[N+](=O)[O-]` (centres undefined) it is “inactive”.
The entry for `CC(C)NC(=O)C(=O)N/N=C/c1ccco1` is “inactive”; for `C=CCO/N=C/C1=C(O)C(C(=O)OC)C(C)(C)CC1=O` (centres undefined) it is 39.8 µM (active).
Consider `O=C(Cc1ccc(S(=O)(=O)N2CCOCC2)s1)NCCC(c1ccccc1)c1ccccc1`, for which the Potency result was “inactive”.
In the case of `CCc1cccc(NC(=O)Cn2nc(CC)n3c(cc4cc(C)ccc43)c2=O)c1`, the Potency entry is “inactive”.
To `O=C(NC(=S)Nc1cc(C(F)(F)F)ccc1N1CCOCC1)c1ccc(-c2cccc(Cl)c2)o1` belongs “inactive”; to `COc1ccc(OC)c2sc(N3CCN(C(=O)C4COc5ccccc5O4)CC3)nc12` (centres undefined), “inactive”.
For the compound `COc1ccc(NC(=O)CN2CCCN(Cc3ccccc3)S2(=O)=O)cc1`, the Potency entry is “inactive”.
To `CCCNC(=O)C(CC)n1nc(CC)n2c(cc3oc(C)cc32)c1=O` (centres undefined) belongs “inactive”; to `NC(=O)CSc1nc2c(oc3ccccc32)c(=O)n1Cc1ccccc1`, “inactive”; to `Cc1ccc2cccc(NC(=O)c3cccc4ccccc34)c2n1`, “inactive”.
The figure for `O=S(=O)(c1cccc2nonc12)N1CCN(c2cccc(Cl)c2)CC1` is 50.1 µM (active); for `C=CCNc1scc(-c2ccccc2)[n+]1CC=C` it is 10 µM (active); for `Cc1c(NC(=O)C(C)(C)C)cccc1-c1nc2ccccc2s1` it is “inactive”.
To `COc1ccc(OCCn2cc(C(=O)C3CCCCC3)c3ccccc32)cc1` belongs “inactive”; to `COc1ccc(C(=O)Nc2nonc2-c2ccc(OC)c(OC)c2)cc1Cl`, “inactive”; to `CCOC(=O)N1CCN(C(=O)CSc2nc(=O)n3cccc(C)c3n2)CC1`, “inactive”.
With `Cc1cccc(N(C)C(=O)CS(=O)(=O)c2cccc3nsnc23)c1`, the Potency result was “inactive”.
The entry for `CCOc1ccccc1NC(=O)Cn1c(=O)n(Cc2ccco2)c(=O)c2sc3ccccc3c21` is “inactive”.
To `CC1CCCN(CC(O)COCc2ccccc2)C1` (centres undefined) belongs “inactive”; to `CC(=O)c1cccc(Nc2ccc3cc(S(=O)(=O)N4CCC(C)CC4)ccc3n2)c1`, “inactive”.
In the case of `CCCCN(C)S(=O)(=O)c1ccc(C(=O)Nc2sc3c(c2C(N)=O)CC(C)(C)NC3(C)C)cc1`, the Potency entry was “inactive”.
To `C#CC(CCN1CCCCC1)(OC)c1ccccc1` (centres undefined) belongs “inactive”; to `COC(=O)c1cnc(N2CCN(c3ccccc3OC)CC2)c2ccccc12`, “inactive”.
The entry for `O=C(CS(=O)(=O)c1cccc2nsnc12)N1CCN(c2cccc(Cl)c2)CC1` is “inactive”; for `CCOC(=O)c1cnc2c(C)cc(C)cc2c1Nc1ccc(N2CCOCC2)cc1` it is 7.08 µM (active); for `N#C/C(=C\c1ccccc1C(F)(F)F)C(=O)Nc1ccccc1F` it is “inactive”.
The entry for `CCCCn1c(=O)c(CCC(=O)OCC(=O)Nc2ccc(C)c(Cl)c2)nc2ccccc21` is “inactive”; for `CCCCOc1ccc(CNC(=O)c2ccc3c(c2)N(C)C(=O)C2CCCCN32)cc1` (centres undefined) it is “inactive”.
For `Cc1cccc(COc2ccccc2/C=N/Nc2ccc([N+](=O)[O-])cc2)c1`, the Potency entry is “inactive”.
`CCN(CC(=O)Nc1cc(Cl)ccc1C)C(=O)CSCc1ccc(C)cc1`: the Potency entry is “inactive”.
Turning to `CCOCCCNCc1ccc(OCc2ccc(F)cc2)c(OC)c1`, the Potency entry is “inactive”.
To `Cn1c(SCC(=O)N2CCCc3ccccc32)ncc(C(=O)Nc2ccc(F)cc2)c1=O` belongs “inactive”.
To `OC(C#CCN1CCOCC1)(c1ccccc1)C1CCCCC1` (centres undefined) belongs “inactive”; to `COc1ccccc1C(=O)Nc1c(C(=O)Nc2ccc(C)cc2)oc2ccccc12`, “inactive”.
As for `COc1ccc(NC(=O)C2CCN(c3ccc(Sc4ccc(C)cc4)nn3)CC2)c(OC)c1`, the Potency result was “inactive”.
For the compound `CC(=C1C(=O)c2ccccc2C1=O)N1CCN(c2ccccn2)CC1`, the Potency result is “inactive”.
Take `CC(=O)N/N=C/c1cc2c(cc1[N+](=O)[O-])OCO2`: the Potency entry is “inactive”.
The entry for `CC(C)c1ccc(C(=O)NCCCc2ccccc2)cc1` is “inactive”; for `COc1ccc2c(c1)c(N1CCCC1=O)c(C(=O)Nc1ccccc1C(F)(F)F)n2C` it is “inactive”.
The entry for `O=C(c1cccs1)c1cn(CCOc2ccc(Cl)cc2)c2ccccc12` is “inactive”; for `CC(C)(C)Nc1nc(-c2ccccn2)nc2ccccc12` it is 50.1 µM (active).
To `O=C(CN1CCN(S(=O)(=O)/C=C/c2ccccc2)CC1)NC(=O)NCc1ccco1` belongs 50.1 µM (active).
Turning to `Cc1cccc(NC(=O)c2nc(S(=O)(=O)Cc3ccccc3)ncc2Cl)c1`, the Potency entry was “inactive”.
To `Cn1c2ccccc2c(=O)c2c(=O)n(Cc3ccco3)c(COc3ccccc3)nc21` belongs 56.2 µM (active).
For the compound `Cc1ccc(NC(=O)CNCc2ccccn2)cc1S(=O)(=O)N(C)C`, the Potency is 25.1 µM (active).
To `COc1ccccc1CCNC(=O)c1cccn1-c1nnc(N2CCCCC2)s1` belongs “inactive”; to `CCc1ccc(NC(=O)CSc2nc3c([nH]c4ccccc43)c(=O)n2-c2cccc(OC)c2)cc1`, “inactive”.
To `CCN(CC)c1ccc(NC(=O)CN2C(=O)c3cccnc3Oc3ccc(Cl)cc32)c(C)c1` belongs “inactive”; to `Cc1ccc(CS(=O)(=O)c2ncc(Cl)c(C(=O)Nc3nnc(C)s3)n2)cc1`, “inactive”.
On to `Cc1noc2ncnc(NCc3ccccc3Cl)c12`, for which the Potency result was “inactive”.
On to `CCn1ccnc1CN1CCCC(C(=O)c2ccc3c4c(cccc24)CC3)C1` (centres undefined), for which the Potency is 50.1 µM (active).
As to `Brc1ccc(OCCn2ccnc2)cc1`, the Potency result was “inactive”.
To `CCOC(=O)c1c(-c2ccccc2)oc2ccc(OCC(N)=O)cc12` belongs “inactive”.
To `Cc1ccc(C)c(S(=O)(=O)c2nnn3c2nc(N2CCOCC2)c2sccc23)c1` belongs “inactive”.
To `CCCCc1nc2ccccc2c(NC(=O)CN2CCN(C)CC2)c1CCC` belongs 50.1 µM (active); to `COc1ccc(Cl)cc1NC(=O)Cn1c(=O)c2ccccc2n2nncc12`, “inactive”; to `Cc1nc2ccn(Cc3cccs3)c(=O)c2cc1C(=O)NCc1ccc(Cl)cc1`, “inactive”.
Take `N#C/C(=C/c1cccc([N+](=O)[O-])c1)c1nnc2n1CCCCC2`: the Potency entry was “inactive”.
